Of roughly 8,800 targets only a part is listed; those with a hit were picked by preference. About 0.5% of all pairs of compound and target were hits.

Among the data in the supplement of paper PMC10849652 are log2 fold change values, retold here.

UniProt P14314, sequence (P14314 whole entry, looked up): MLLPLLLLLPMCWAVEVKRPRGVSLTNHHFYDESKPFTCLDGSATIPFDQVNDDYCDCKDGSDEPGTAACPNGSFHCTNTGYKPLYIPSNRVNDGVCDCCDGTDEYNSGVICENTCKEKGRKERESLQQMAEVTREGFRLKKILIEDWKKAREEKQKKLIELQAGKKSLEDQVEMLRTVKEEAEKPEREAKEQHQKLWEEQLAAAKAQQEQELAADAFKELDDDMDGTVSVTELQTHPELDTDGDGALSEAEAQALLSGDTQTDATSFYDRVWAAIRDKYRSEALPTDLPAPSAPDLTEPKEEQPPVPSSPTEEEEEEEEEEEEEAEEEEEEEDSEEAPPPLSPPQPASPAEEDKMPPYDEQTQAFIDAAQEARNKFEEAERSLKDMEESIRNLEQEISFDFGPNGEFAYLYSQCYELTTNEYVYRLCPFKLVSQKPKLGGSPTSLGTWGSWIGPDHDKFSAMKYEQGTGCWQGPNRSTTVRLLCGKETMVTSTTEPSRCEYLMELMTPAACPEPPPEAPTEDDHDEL
UniProt P78356, sequence (P78356 whole entry, looked up): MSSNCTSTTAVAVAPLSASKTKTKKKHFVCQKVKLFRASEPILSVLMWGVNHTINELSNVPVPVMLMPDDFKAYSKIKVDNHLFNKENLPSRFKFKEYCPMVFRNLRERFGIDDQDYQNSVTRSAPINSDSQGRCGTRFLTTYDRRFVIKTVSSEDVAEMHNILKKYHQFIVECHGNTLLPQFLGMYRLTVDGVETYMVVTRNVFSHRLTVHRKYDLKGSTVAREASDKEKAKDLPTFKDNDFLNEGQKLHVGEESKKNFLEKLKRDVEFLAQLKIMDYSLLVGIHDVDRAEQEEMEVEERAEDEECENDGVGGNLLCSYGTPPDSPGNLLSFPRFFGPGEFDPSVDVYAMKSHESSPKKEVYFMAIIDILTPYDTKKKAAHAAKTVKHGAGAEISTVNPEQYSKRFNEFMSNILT
UniProt P0C869, sequence (P0C869 whole entry, looked up): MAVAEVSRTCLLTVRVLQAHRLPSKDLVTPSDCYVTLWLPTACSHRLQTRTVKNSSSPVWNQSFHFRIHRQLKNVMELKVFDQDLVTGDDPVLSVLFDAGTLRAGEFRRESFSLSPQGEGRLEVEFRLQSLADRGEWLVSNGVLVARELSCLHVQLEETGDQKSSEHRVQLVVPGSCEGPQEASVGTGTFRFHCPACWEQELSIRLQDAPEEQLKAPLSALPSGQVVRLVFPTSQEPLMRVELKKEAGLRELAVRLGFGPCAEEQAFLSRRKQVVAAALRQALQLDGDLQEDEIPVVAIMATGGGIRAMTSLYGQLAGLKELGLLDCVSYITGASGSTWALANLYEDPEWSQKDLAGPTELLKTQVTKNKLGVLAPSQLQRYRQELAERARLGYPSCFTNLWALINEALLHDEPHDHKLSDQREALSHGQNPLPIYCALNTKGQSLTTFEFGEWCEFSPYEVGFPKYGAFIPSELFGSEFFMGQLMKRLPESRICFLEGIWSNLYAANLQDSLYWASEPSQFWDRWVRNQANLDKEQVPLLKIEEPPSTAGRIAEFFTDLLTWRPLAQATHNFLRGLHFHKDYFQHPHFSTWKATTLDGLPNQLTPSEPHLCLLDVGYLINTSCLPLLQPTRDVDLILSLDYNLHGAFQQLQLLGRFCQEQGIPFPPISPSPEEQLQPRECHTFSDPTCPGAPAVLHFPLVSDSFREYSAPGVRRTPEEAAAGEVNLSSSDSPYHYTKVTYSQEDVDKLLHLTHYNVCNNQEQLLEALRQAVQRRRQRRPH
UniProt O43175, sequence (O43175 whole entry, looked up): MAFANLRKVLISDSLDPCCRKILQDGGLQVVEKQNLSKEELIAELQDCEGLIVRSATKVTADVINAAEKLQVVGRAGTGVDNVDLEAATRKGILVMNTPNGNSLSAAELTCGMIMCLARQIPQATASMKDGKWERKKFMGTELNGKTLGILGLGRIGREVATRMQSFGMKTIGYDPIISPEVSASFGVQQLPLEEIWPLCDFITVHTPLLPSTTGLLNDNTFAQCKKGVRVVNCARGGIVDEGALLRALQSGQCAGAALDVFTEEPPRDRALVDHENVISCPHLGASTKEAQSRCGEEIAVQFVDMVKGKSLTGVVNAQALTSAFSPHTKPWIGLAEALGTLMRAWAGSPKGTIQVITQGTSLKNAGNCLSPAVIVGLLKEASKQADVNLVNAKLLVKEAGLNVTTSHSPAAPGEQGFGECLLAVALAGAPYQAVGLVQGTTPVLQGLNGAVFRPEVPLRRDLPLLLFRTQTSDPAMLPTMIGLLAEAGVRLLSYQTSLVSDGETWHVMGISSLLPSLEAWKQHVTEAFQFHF
UniProt P28340, sequence (P28340 whole entry, looked up): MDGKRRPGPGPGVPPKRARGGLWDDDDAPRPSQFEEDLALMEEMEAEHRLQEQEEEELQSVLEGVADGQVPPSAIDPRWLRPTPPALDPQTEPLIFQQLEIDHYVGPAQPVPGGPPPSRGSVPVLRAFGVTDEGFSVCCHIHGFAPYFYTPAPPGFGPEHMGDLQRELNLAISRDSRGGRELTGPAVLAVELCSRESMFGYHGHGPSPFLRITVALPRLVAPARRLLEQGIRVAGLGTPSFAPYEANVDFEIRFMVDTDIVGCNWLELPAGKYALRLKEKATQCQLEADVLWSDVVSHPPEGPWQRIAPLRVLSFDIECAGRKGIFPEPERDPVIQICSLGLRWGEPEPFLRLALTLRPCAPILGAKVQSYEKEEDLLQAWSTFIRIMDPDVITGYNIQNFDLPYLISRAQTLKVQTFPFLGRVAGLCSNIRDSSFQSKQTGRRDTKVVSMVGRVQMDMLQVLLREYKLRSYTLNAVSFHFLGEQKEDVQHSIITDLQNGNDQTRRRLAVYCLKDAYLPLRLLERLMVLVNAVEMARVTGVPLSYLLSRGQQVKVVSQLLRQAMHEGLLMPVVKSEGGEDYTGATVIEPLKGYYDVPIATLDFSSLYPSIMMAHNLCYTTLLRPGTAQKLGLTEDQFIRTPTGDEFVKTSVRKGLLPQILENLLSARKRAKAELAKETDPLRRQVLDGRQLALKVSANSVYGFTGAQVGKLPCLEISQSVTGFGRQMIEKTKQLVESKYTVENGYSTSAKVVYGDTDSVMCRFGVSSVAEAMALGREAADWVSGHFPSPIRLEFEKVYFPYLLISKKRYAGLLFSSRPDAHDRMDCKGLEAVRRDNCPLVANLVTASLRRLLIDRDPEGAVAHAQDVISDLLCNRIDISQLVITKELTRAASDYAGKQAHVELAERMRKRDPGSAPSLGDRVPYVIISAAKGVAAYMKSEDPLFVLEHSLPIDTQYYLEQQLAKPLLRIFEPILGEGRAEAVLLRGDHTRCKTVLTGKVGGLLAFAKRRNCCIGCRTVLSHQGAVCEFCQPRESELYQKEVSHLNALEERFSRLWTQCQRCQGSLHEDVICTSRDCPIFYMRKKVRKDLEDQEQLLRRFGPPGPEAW
UniProt P0CAP2, sequence (P0CAP2 whole entry, looked up): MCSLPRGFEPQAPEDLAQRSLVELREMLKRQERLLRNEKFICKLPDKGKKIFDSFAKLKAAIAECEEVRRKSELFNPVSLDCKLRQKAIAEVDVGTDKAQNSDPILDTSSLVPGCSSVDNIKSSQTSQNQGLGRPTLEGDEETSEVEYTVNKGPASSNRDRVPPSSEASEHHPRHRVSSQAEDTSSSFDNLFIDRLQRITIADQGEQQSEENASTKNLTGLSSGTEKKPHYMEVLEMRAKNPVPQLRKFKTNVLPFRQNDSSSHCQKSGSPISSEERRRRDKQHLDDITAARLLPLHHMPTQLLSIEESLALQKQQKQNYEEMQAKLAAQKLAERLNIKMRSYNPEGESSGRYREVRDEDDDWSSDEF
UniProt P67775, sequence (P67775 whole entry, looked up): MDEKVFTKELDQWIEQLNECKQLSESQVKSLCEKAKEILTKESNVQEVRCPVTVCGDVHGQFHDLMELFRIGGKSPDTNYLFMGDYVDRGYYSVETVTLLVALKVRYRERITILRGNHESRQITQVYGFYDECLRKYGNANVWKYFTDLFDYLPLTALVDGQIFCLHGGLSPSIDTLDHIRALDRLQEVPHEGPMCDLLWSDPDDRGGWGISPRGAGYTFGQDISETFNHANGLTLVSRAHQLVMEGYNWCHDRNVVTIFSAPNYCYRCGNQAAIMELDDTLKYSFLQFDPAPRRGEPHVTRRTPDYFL
UniProt P54277, sequence (P54277 whole entry, looked up): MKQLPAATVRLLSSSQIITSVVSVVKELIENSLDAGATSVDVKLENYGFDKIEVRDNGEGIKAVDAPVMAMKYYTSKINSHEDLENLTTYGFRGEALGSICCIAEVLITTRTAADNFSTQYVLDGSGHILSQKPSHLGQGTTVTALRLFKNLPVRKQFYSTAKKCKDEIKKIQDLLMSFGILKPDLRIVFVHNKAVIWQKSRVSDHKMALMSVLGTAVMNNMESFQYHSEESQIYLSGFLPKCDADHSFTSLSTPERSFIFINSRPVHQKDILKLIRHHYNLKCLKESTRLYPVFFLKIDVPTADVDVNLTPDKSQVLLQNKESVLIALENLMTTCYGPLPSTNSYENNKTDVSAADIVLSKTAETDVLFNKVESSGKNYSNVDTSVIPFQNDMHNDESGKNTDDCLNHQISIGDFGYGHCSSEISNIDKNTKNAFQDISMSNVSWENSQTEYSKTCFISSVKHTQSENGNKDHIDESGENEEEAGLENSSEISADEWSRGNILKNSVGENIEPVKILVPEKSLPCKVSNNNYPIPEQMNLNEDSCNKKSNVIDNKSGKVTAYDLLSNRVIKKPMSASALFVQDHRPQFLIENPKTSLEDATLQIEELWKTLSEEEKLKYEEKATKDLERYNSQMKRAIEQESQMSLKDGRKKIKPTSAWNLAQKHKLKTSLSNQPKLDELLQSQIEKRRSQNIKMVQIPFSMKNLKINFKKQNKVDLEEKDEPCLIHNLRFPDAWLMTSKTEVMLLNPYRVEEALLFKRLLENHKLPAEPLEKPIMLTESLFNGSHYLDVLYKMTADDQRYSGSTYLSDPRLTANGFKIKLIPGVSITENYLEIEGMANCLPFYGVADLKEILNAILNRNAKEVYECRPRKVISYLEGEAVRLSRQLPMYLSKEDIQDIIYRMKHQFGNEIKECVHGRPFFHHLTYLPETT

Compound in the assay: Cn1cc(-c2ccc3c(c2)CCN3C(=O)Cc2cccc(C(F)(F)F)c2)c2c(N)ncnc21
The assay is described as follows: log2 fold change, soluble protein after heating vs DMSO (PISA); higher = thermal stabilisation; K562 lysate, 10 uM; active = over 0.2 and 3.5 SD of the protein, either way, in both replicates (recomputed). In outline: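 A 30 min treatment with 10 μM compound was applied to crude K562 extract at 1 mg/mL protein in PBS pH 7.4 with 1 mM MgCl2. Heating for 3 min spanned 48°C-58°C, after which aliquots were pooled, adjusted to 0.5% NP-40 at 4°C and spun at 21,000xg for 90 min. TMTpro 16plex LC-MS/MS of the supernatant, with channel sums equalised, gave values recorded as log-two fold change in thermal stability against solvent controls, from duplicates.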
Turning to PRAME (UniProt P78395), the log2 fold change was -0.017 (inactive).

PWP2 (UniProt Q15269): the log2 fold change was -0.023 (inactive).

As to POLA1 (UniProt P09884), the log2 fold change is 0.009 (inactive).

Take PCIF1 (UniProt Q9H4Z3): the log2 fold change was -0.439 (active).

Consider PGLS (UniProt O95336), for which the log2 fold change is 0.022 (inactive).

With PRKCSH isoform 2 (UniProt P14314), the log2 fold change is 0.003 (inactive).

Take PIP4K2B (UniProt P78356): the log2 fold change was 0.008 (inactive).

Turning to PPP1R8 (UniProt Q12972), the log2 fold change is 0.025 (inactive).

With POLD1 (UniProt P28340), the log2 fold change was 0.011 (inactive).

Turning to PIKFYVE (UniProt Q9Y2I7), the log2 fold change was 0.009 (inactive).

Take PPP2CA (UniProt P67775): the log2 fold change is 0.057 (inactive).

With PLA2G4B isoform 6 (UniProt P0C869), the log2 fold change is -0.047 (inactive).

For the target PCBP2 isoform 3 (UniProt Q15366), the log2 fold change was 0.039 (inactive).

Consider PWP1 (UniProt Q13610), for which the log2 fold change was 0.048 (inactive).

For PPP3CA isoform 2 (UniProt Q08209), the log2 fold change was -0.03 (inactive).

As for PMS1 (UniProt P54277), the log2 fold change is 0.017 (inactive).

With PIK3R1 (UniProt P27986), the log2 fold change was 0.004 (inactive).

Consider PKN1 isoform 2 (UniProt Q16512), for which the log2 fold change is 0 (inactive).

Take PTPN2 (UniProt P17706): the log2 fold change was 0.014 (inactive).

On to PIK3R2 (UniProt O00459), for which the log2 fold change was -0.008 (inactive).

On to PIK3CB (UniProt P42338), for which the log2 fold change is 0.055 (inactive).

With PRMT7 (UniProt Q9NVM4), the log2 fold change is -0.032 (inactive).

Turning to PRKCSH (UniProt K7ELL7), the log2 fold change was -0.015 (inactive).

On to PHGDH (UniProt O43175), for which the log2 fold change was 0.021 (inactive).

As to PRKACB isoform 2 (UniProt P22694), the log2 fold change is -0.028 (inactive).

Consider PTP4A1 (UniProt Q93096), for which the log2 fold change is 0 (inactive).

PIP5K1A (UniProt Q99755): the log2 fold change is 0.033 (inactive).

For the target PFAS (UniProt O15067), the log2 fold change was 0.008 (inactive).

Turning to PIGO (UniProt Q8TEQ8), the log2 fold change is 0.079 (inactive).

As for PRKCSH (UniProt P14314), the log2 fold change is -0.003 (inactive).

In the case of PCBP3 (UniProt P57721), the log2 fold change was -0.025 (inactive).

POGK (UniProt Q9P215): the log2 fold change was -0.023 (inactive).

Regarding PMPCA (UniProt Q10713), the log2 fold change was -0.017 (inactive).

On to PLIN2 (UniProt Q99541), for which the log2 fold change was 0.008 (inactive).

On to POLR2M (UniProt P0CAP2), for which the log2 fold change is -0.056 (inactive).

As to PDCD6IP (UniProt Q8WUM4), the log2 fold change is 0.049 (inactive).

As for PCF11 (UniProt O94913), the log2 fold change was -0.017 (inactive).

On to PLXND1 (UniProt Q9Y4D7), for which the log2 fold change is 0.013 (inactive).

As for PPP4R2 (UniProt Q9NY27), the log2 fold change is -0.028 (inactive).
